Screens from PubChem.
Hits are enriched below; roughly 1.8% of the tested compounds scored in any of these assays.
GC-B act = GC-B (human) receptor activation; P20594; HEK293-GC-B cells, CNP EC30, cGMP TR-FRET; 0% at EC30 CNP, 100% saturating CNP; activation, % at 10 µM; 0.11% of 370,000 active;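 active means activation at 10 µM reaching about 35% in either raw or pattern-adjusted values, limit read from the data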
Target sequence (P20594 whole entry, looked up): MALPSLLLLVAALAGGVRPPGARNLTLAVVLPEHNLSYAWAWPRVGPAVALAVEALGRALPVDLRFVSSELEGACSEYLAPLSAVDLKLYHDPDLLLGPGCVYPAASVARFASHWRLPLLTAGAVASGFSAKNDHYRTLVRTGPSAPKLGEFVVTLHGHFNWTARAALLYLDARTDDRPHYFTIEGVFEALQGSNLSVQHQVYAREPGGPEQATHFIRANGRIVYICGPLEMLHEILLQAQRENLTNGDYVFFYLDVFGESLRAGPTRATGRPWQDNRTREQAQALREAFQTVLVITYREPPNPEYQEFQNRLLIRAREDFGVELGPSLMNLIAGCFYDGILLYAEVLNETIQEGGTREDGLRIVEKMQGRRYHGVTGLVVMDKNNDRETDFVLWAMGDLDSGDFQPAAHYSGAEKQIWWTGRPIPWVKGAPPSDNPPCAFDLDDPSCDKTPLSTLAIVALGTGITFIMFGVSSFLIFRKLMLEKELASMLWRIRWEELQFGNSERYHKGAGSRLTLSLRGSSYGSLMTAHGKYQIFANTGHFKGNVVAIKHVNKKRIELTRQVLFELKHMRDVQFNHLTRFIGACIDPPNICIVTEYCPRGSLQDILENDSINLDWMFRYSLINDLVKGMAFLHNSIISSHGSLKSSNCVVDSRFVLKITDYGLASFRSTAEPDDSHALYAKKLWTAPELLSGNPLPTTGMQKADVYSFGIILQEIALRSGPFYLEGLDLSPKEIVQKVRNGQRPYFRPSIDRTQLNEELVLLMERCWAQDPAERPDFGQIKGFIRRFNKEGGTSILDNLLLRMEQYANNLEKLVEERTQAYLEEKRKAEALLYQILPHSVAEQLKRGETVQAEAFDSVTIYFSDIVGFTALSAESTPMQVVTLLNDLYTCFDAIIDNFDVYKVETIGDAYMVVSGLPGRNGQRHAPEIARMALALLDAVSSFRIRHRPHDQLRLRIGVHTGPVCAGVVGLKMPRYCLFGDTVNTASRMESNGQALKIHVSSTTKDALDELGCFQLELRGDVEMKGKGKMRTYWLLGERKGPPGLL
Myeloid diff MLP = compounds promoting myeloid differentiation. ER-HoxA9 myeloid progenitors, lysozyme-GFP differentiation, flow cytometry. calls only at 10 µM. 1% of 360,000 active;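 active means normalized GFP-positive differentiation at or above the plate's own cutoff, the solvent-only control mean plus 3 SD; inconclusive means no clear call, values can overlap the other calls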;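 further: cells exposed to compound for four days before flow analysis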
Exocytosis inh = lytic granule exocytosis inhibition. 0.66% of 360,000 active. AID 651702. TALL-104 LAMP-1 surface exposure, flow cytometry; cells stimulated with thapsigargin and PMA. inhibition, % at 10 µM;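 active means inhibition above about 55%, limit read from the data; inconclusive means no clear call, values can overlap the other calls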
NPR1 activator = GC-A (human) enzyme activation | 0.14% of 370,000 active | activation, % at 10 µM | HEK293 GC-A cells, cGMP TR-FRET, EC30 ANP; 0% at EC30 ANP, 100% saturating ANP | P16066 | AID 1671463; in the data active means activation above about 40%
* hit, by the source's call; i = inactive; ? = inconclusive; . = not tested or not shown; + = active, no number.

SMILES	GC-B act	Myeloid diff MLP	Exocytosis inh	NPR1 activator
COc1ccc(/C=N/NC(=O)CNC(=O)/C=C/c2ccccc2OC)cc1	-2.3	+	-19.0	-0.5
O=C(OCn1ncc(Br)c(Br)c1=O)c1ccc(F)cc1	.	?	63.8*	.
CC(C)(C)c1ccc(CN2N=Nc3ccccc3S2(=O)=O)cc1	-2.4	?	96.8*	-26.4
CN1C(=CC=C2C=C(I)C(=O)C(I)=C2)C(C)(C)c2ccccc21	-15.1	i	89.0*	-13.0
CCOC(=O)[C@]12CCCC3=C1N(CCC3)C(=O)[C@@H](CC(=O)N1CCCCC1)C2	5.0	.	.	3.3
O=C(CNS(=O)(=O)c1cccc(F)c1)OCC(=O)N1CCCC1=O	-4.4	i	1.2	-3.3
CCOC(=O)c1ccc(NC(=O)NNC(=O)CCc2ccc(OC)cc2)cc1	-2.9	+	-0.7	-0.2
C1CCc2c(c(N3CCOCC3)nc3sc4c(N5CCOCC5)nnnc4c23)C1	-3.4	i	-4.7	2.9
COc1cc(-c2cc(NC=O)c3ncc(-c4ccccc4)n3c2)cc(OC)c1OC	35.1*	i	17.9	23.7
O=C(NCc1ccco1)c1ccc2ccccc2n1	-0.8	i	-2.5	2.4
C=CCN1[C@H](CO)[C@H](c2ccccc2)[C@@H]1C#N	6.1	.	.	0.5
O=C1C(=O)c2cccnc2-c2ncccc21	12.2	?	105.1*	19.6
C=C(C)/C=C1/CN(Cc2ccc3c(c2)OCO3)C(=N)N1C(=O)OCc1ccccc1	6.5	.	.	3.5
Cc1sc(NC(=O)c2sc3nc4c(C)cccc4cc3c2N)c(C#N)c1C	-10.9	+	3.4	0.9
C/C(C=NNC(=O)CSc1nc2ccccc2n1Cc1ccccc1Cl)=C\c1ccccc1	5.5	.	.	-2.8
C=CCNC(=S)NNC(=O)c1ccc(OCCC)cc1	0.0	i	-3.3	8.1
COc1cccc(/C=C2\CC3(OC(=O)c4ccc(Cl)cc4)CCCN2C3)c1 (centres undefined)	0.8	.	.	-5.8
Cc1ccc(-c2cc(-c3ccco3)c3c(N)c(C(=O)NN)oc3n2)cc1	-12.9	+	1.9	-17.5
CCOC(=O)c1c(CN2CCN(c3ccccc3)CC2)oc2cc(Br)c(O)cc12	-9.8	i	-1.8	-7.3
COc1ccc(/C(O)=C/c2nc3ccccc3n(-c3ccccc3)c2=O)cc1	-11.2	+	-0.1	-2.1
O=C(NCC(F)(F)F)c1csc([C@@H]2O[C@H](CO)[C@H](O)[C@H](O)[C@H]2O)n1	-6.4	i	-7.8	-7.6
CN1CCN(c2ccc(-c3ccc4ccccc4n3)cc2)CC1	-5.3	+	13.9	12.0
c1coc(CNc2c3c(nc4ccccc24)CCC3)c1	0.7	+	0.3	-3.1
O=c1oc2cc(Cl)ccc2n1CSc1nc2ccccc2s1	-4.6	+	-0.1	-9.1
CCOC(=O)C1(Cc2cccc(F)c2)CCN(Cc2cnn(CC)c2)CC1	3.6	i	-3.5	-0.9
SMILES	GC-B act	Myeloid diff MLP	Exocytosis inh	NPR1 activator
CN(C)C(CNC(=O)c1ccc(NC(=O)CC#N)cc1)c1ccccc1 (centres undefined)	1.1	.	-1.8	1.3
CCOc1ccc(N=C(C)c2ccccc2O)cc1	4.4	+	-3.0	2.7
CCn1c(=S)[nH]c2c(=O)n(C)c(=O)n(C)c21	1.8	i	-1.4	0.8
CC(=O)Nc1ccc(CN2CCCCCC2)cc1	1.1	i	-5.0	0.6
COC(=O)C1CN(Cc2ccccc2)CCS(=O)(=O)N1Cc1ccc(C)cc1 (centres undefined)	-8.6	.	.	-6.2
CCn1c(SCC(=O)Nc2cc(C)on2)nc2c([nH]c3ccccc32)c1=O	-1.5	i	-4.3	58.7*
COc1ccc(C2c3ccc4ccccc4c3Oc3ncn(CCCO)c(=N)c32)cc1 (centres undefined)	-0.6	i	65.4*	3.5
O=C1c2cccnc2-c2ncccc21	1.6	i	0.1	1.6
CCc1ccc(NC(=O)CSc2ccc(-c3ccccn3)nn2)cc1	0.5	i	1.5	-0.1
CCCOc1ccc(C(=O)NNC(=S)NC(=O)CC)cc1	63.6*	i	-3.6	3.5
O=C1OCCC1Sc1nnc(-c2ccccc2)o1 (centres undefined)	-7.3	i	0.1	34.5
O=C(NC1CCCC1)C(c1ccncc1)N(C(=O)c1csnn1)c1ccccc1F (centres undefined)	-7.7	i	1.7	4.8
Nc1nc2c(ncn2COC(CO)CO)c(=O)[nH]1	7.5	+	-1.7	8.8
O=C(Cn1nnc(-c2ccccc2F)n1)OCC(=O)c1ccccc1	-2.5	i	-3.9	4.5
Cc1nc(SCC(=O)N(C)c2ccccc2)[nH]c(=O)c1C	-2.1	.	.	-0.9
COc1ccc(C2=NS(=O)(=O)N(C)C(C(=O)N3CCc4ccccc4C3)=C2)cc1OC	0.1	+	-2.7	6.3
O=C(c1ccncc1)N(Cc1ccccc1)Cc1nc2ccccc2c(=O)[nH]1	-1.0	+	-3.7	1.3
COC(=O)C1CCN(C(=O)COC(=O)c2cc(-c3ccccc3)nc3ccc(OC)cc23)CC1	.	+	0.2	.
O=C(NCC1CC1)c1csc([C@@H]2O[C@H](CO)[C@H](O)[C@H](O)[C@H]2O)n1	-7.3	i	29.0	4.5
NNC(=O)c1csc(-c2ccc(C(F)(F)F)cc2Cl)n1	-1.2	+	-4.4	-5.3
COc1ccc(C(=O)N2CCC(C)(C(=O)O)C2)cc1OC (centres undefined)	0.9	i	5.5	-3.1
Cc1nn(C)c(C(=O)Nc2ccn(Cc3c(F)c(F)cc(F)c3F)n2)c1[N+](=O)[O-]	5.6	+	4.2	-0.2
CCc1cc(=O)oc2cc(C)cc(OCC(=O)N3CCC(C(=O)NC(C)C)(c4ccccc4)CC3)c12	-17.2	i	16.1	-39.4
COC1=C(Br)C(=O)c2ncccc2C1=O	-1.5	i	107.1*	-1.8
Cc1ccc(OCC(=O)N/N=C\c2ccc(C)o2)c([N+](=O)[O-])c1	-0.9	+	2.6	-2.3
SMILES	GC-B act	Myeloid diff MLP	Exocytosis inh	NPR1 activator
COc1ccc2c(c1OC)C(=O)N(c1ccc(C)c(C)c1)C2=O	-4.4	i	-1.8	7.5
COC(=O)C1CN(Cc2cn(CCOC(C)=O)nn2)CCS(=O)(=O)N1Cc1ccc(C)cc1 (centres undefined)	2.6	.	.	4.2
CCCCCCNC(=O)C1CSCCS(=O)(=O)N1Cc1ccc(F)cc1 (centres undefined)	-0.4	.	.	0.2
O=C1C(Nc2ccccc2)=C/C(=N/S(=O)(=O)c2cccs2)c2ccccc21	.	?	75.1*	.
N=C1C(c2nc3ccccc3s2)=C(O)CN1Cc1ccccc1	-15.9	?	-0.8	45.5*
COc1cc(-c2cc(NC=O)c3ncc(-c4ccc(C(C)=O)cc4)n3c2)cc(OC)c1OC	35.0*	i	-3.8	33.1
O=C1NC[C@@H](CCCCN2C[C@H](Cc3ccc(O)cc3)N(Cc3ccccc3)C(=O)C2=O)N(CCc2ccc(O)cc2)C1=O	1.0	i	-1.9	1.0
